# High-throughput results from PubChem.
# Most compounds without a hit are left out; they make up all but 2.9% or so of the library.
# EP2 modulator: modulates human prostaglandin E2 receptor EP2 signaling. P43116. induction, % at 25 µM. 260,000 compounds, 0.83% hits. AID 940. EP2-expressing cells, cAMP HTRF FRET, PGE2 co-stimulation;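 active = compounds whose cAMP rise, as percent of the full-agonist control response, exceeds 60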;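 note: rat C6 glioma line stably carrying human EP2 under a CMV promoter; the protocol text gives 20 µM as final concentration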
# PGE2 EP2 inh: blocks the human prostaglandin E2 receptor EP2; 260,000 compounds, 0.52% hits; P43116; C6 glioma cells expressing human EP2, cAMP TR-FRET; cells stimulated with saturating PGE2; inhibition, % at 25 µM;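 active = percent inhibition above 40 after rounding to a whole number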;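 note: rat C6 glioma host cells with rolipram phosphodiesterase inhibitor present; the protocol text gives 20 µM as final concentration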
# NR1D1 modulator: modulators of human Rev-erb alpha DNA binding. P20393. Rev-erbα–FITC-DNA binding, fluorescence polarization, 90 min. activity, % at 10 µM. 370,000 compounds, 0.79% hits. AID 1259318;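 active = activity above about 14%, limit read from the data; passing the limit was not always enough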
# Target sequence (P20393 whole entry, looked up): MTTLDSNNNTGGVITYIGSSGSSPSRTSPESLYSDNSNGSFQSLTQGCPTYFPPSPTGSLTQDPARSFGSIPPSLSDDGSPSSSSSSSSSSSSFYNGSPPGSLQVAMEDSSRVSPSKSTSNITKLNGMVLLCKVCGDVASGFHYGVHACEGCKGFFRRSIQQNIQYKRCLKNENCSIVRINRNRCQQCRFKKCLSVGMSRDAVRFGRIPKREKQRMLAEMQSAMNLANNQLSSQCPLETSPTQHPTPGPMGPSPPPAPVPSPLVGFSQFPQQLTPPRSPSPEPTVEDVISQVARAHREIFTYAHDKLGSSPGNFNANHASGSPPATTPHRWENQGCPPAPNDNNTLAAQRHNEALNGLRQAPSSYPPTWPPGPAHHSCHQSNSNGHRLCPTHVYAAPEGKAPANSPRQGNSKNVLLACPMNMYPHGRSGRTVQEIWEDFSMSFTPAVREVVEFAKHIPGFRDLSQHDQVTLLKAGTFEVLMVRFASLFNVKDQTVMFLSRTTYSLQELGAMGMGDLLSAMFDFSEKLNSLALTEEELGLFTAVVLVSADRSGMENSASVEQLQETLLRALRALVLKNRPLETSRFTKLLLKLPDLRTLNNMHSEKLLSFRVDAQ
# PG9 binder: binds the HIV-1 gp120 antibody PG9; TR-FRET gp120-PG9 antibody binding; inhibition, % at 6.7 µM; 360,000 compounds, 0.43% hits; in the data active = inhibition above about 8.5%
# SKN-1 inh: C. elegans SKN-1 inhibition | C. elegans VP596 Pgst-4::GFP/RFP ratio, acrylamide-induced, 24 h | inhibition, % at 21.8 µM | 360,000 compounds, 0.49% hits;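 active = interference check ratio from 0.5 to 1.5 plus GFP to RFP signal ratio inhibition reaching or exceeding a fixed threshold, cut at about 30% in these data, passing the limit was not always enough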
# RAM network inh: inhibitors of the yeast RAM network | S. cerevisiae dse1pr::URA3 reporter, 5-FOA growth OD615, 2 d; analog-sensitive cbk1-as2 kinase mutant strain | inhibition, % at 50 µM | 190,000 compounds, 1.8% hits | AID 868;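 active = inhibition above a set limit, 3 SD over mean compound inhibition, cut at about 8.4% in these data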;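 note: inhibition rescues growth on 5-FOA so higher OD means more RAM inhibition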
# Hits are given with their value; n = inactive; x = no result given.
SMILES,EP2 modulator,PGE2 EP2 inh,NR1D1 modulator,PG9 binder,SKN-1 inh,RAM network inh
CCN(CC)C(=O)[C@H]1C[C@@H](c2ccc(OC)c(OC)c2)NS(=O)(=O)N1C,n,x,x,x,x,x
CC(=O)N(C(C)=O)c1ncnc2c1c(-c1ccc(Cl)cc1)nn2C(C)(C)C,n,n,n,n,n,n
CN(C)c1ccc(C(=O)N2CCC(Nc3nc4c(c(=O)[nH]3)CCCC4)CC2)cc1,n,n,x,x,x,x
CN(CC(=O)Nc1nc2ccccc2s1)S(=O)(=O)c1ccc(Cl)cc1,n,n,n,n,36.1,n
N#CC(C#N)=NNc1ccc([N+](=O)[O-])cc1,n,n,n,n,90,x
COc1ccc(OC)c(N(CC(=O)N2CCCCC2)S(C)(=O)=O)c1,n,n,x,x,x,x
O=S(=O)(c1ccc(-c2nnc(SCc3ccccc3)o2)cc1)N1CCCC1,n,n,n,n,n,9.3
COC(=O)c1ccc(NC(=S)N2CCC3(CC2)OCCO3)cc1,n,n,x,x,x,x
O=C(O)C[C@H]1OCC=C2C[N+]3([O-])CC[C@@]45c6ccccc6N[C@@H]4[C@@H]1[C@@H]2C[C@H]53 (some centres not stated),n,54,x,x,x,x
C#CCOc1cccc(CN2CCc3[nH]c4ccc(OCC)cc4c3C2)c1,n,n,x,x,x,x
O=c1[nH]c(=O)c2nn3nnnc3nc2[nH]1,n,n,x,x,x,x
CCC(C)(C)NC(=O)c1ccc2c(c1)N(CC(=O)NCc1ccccc1)C(=O)C(C)(C)O2,n,n,x,x,x,x
O=C(CCc1ccc(S(=O)(=O)NC2CCCCC2)cc1)N(Cc1ccccc1)Cc1ccccc1,n,n,n,n,n,11
CC(C)(C)C1=NN(CC(=O)NCc2cccs2)C(=O)c2cc3ccccc3n2C1,n,x,x,x,x,x
Cc1ccc(NC2(C#N)CCCC2)cc1,x,x,n,n,n,x
CCN1CCN(c2ccc(NC(=O)c3ccc([N+](=O)[O-])o3)cc2)CC1,n,95,x,x,x,x
C=CCSc1nnc2nc3c(nn12)c1cc(C)ccc1n3CC=C,n,n,n,n,38,n
O=C(O)C1CCCCC1C(=O)NCCc1c[nH]c2ccccc12 (configuration not stated),n,n,n,n,37,n
N/C(=N\OC(=O)c1ccoc1)c1ccc(Br)cc1,x,x,n,n,63,x
O=C1CCCN1c1ccc(CNC2(c3cccc(F)c3)CC2)cc1,n,n,x,x,x,x
COC(=O)c1c(NC(=O)C(C)C)sc(C(=O)Nc2cccc(C)c2)c1C,n,n,x,x,x,x
Cc1cc(C)c(C(=O)COC(=O)CCNS(=O)(=O)c2c(Cl)cccc2Cl)cc1C,n,n,n,n,n,10
OC(CN1CCC(O)(c2ccc(F)cc2)CC1)c1ccc(Cl)c(Cl)c1 (configuration not stated),n,n,x,x,x,x
CC(=O)C(C(c1ccccc1)N1CCOCC1)N1CCOCC1 (configuration not stated),x,x,n,n,n,x
Cc1ccc(NC(=O)CSc2nnc(-c3cnccn3)n2-c2ccccc2)cc1,n,n,n,16,n,n
SMILES,EP2 modulator,PGE2 EP2 inh,NR1D1 modulator,PG9 binder,SKN-1 inh,RAM network inh
O=C(Nc1nnc(C2CCCC2)s1)c1ccccc1F,n,n,x,x,x,x
COCCn1c(CCC(=O)O)nc2c1c(=O)[nH]c(=O)n2CC(C)C,n,n,n,n,32,n
CC(C)NC(=O)NC(=O)COC(=O)C1CCCN1C(=O)c1cccs1 (configuration not stated),n,n,n,n,n,n
COc1ccc(CCn2c(N)c(S(=O)(=O)c3cccs3)c3nc4ccccc4nc32)cc1OC,n,n,n,n,n,8.4
CCOC(=O)CC(=O)CSc1nc2c(C)ccc(C)c2cc1CC,95,n,x,x,x,x
O=[N+]([O-])c1cccc(/C=C/c2ccccn2)c1,n,n,n,n,36,x
O=C1c2ccc(Oc3ccc4c(c3)C(=O)N(CCCCO)C4=O)cc2C(=O)N1CCCCO,n,n,n,n,n,n
O=C(CSc1ccc([N+](=O)[O-])cc1)Nc1cccc(S(=O)(=O)Nc2ccccc2F)c1,n,n,n,n,n,9.2
COc1cc(NC(=O)c2ccc(F)cc2)ccc1NC(=O)c1ccco1,n,n,x,x,x,x
Cc1nc(Oc2ccccc2)c2oc3ccccc3c2n1,n,n,n,n,38,n
CCOc1ccccc1C(=O)N[C@H](C(=O)OCc1cc(=O)oc2cc(C)ccc12)C(C)C,n,n,n,n,n,9.7
COc1ccc(-c2noc(CSc3nnc(CCc4ccccc4)n3-c3ccccc3)n2)cc1OC,n,n,n,n,n,n
c1ccc2sc(SCc3ccc(-c4nnco4)cc3)nc2c1,n,n,n,n,54,n
COC(=O)[C@H]1[C@@H]2C[C@H]3c4[nH]c5ccccc5c4CCN3C[C@H]2CC[C@@H]1O,n,41,x,x,x,x
NC(=O)C1CCN(c2oc(-c3ccccc3F)nc2S(=O)(=O)c2ccc(Cl)cc2)CC1,n,n,n,n,38,n
CCc1cc2ccccc2nc1SCC(=O)OC(C)C,n,n,x,x,x,x
COc1ccc(CN2Cc3cc4ccccc4nc3OCC2=O)cc1,n,x,x,x,x,x
Cc1ccn(CCCNC(=O)Cn2nc(C)n3c(cc4occc43)c2=O)n1,n,n,x,x,x,x
C=CCOc1c(Cl)cc(C2C(C#N)=C(N)OC3=C2C(=O)CCC3)cc1OC (configuration not stated),n,n,x,x,x,x
O=C1C2=C(Nc3cc([N+](=O)[O-])ccc3N2)O[C@@H]1c1c[nH]c2ccc(COc3ccccc3)cc12,n,60,x,x,x,x
CCCCCCn1c(N2CCN(c3cccc(Cl)c3)CC2)nc2c1c(=O)[nH]c(=O)n2C,n,n,n,n,38,n
COc1cccc(NC(=O)Nc2ccc3c(c2)N(C)C(=O)CS3)c1,n,42,n,n,n,n
Cc1ccccc1NC(=O)CCC(=O)OCC(=O)c1cccc([N+](=O)[O-])c1,n,n,n,n,37,n
Cc1ccc2oc3ccccc3c(=O)c2c1,x,x,n,n,n,x
CC1CN(C(=O)c2cccs2)CCN1C(=O)c1cccs1 (configuration not stated),n,n,n,n,43,n
SMILES,EP2 modulator,PGE2 EP2 inh,NR1D1 modulator,PG9 binder,SKN-1 inh,RAM network inh
C=CCOc1c(Cl)cc(CNc2ccc(C)c(Cl)c2)cc1OC,n,n,x,x,x,n
O=[N+]([O-])c1ccc(S(=O)(=O)Nc2ccncc2)cc1,x,x,n,n,n,x
O=C(CSc1ccc(-c2nc3ccccc3[nH]2)cn1)Nc1cccc(F)c1,n,49,x,x,x,x
O=c1c2ccccc2oc2ccc(-c3ccc4cc[nH]c4c3)cc12,x,x,x,x,70,x
CSC1=NC2(CC(c3ccccc3)Oc3cc(O)ccc32)CC(C)(C)N1 (configuration not stated),n,x,n,n,43,n
Cn1c(=O)c2c(nc(Oc3ccc4c(c3)OCO4)n2Cc2ccc(Br)cc2)n(C)c1=O,76,n,x,x,x,x
CC1CC(=O)c2c(cc3c(-c4c(O)cc(O)c5c(O)c6c(cc45)OC(C)CC6=O)c(O)cc(O)c3c2O)O1 (configuration not stated),n,77,x,x,n,9.4
COc1ccc(C(C#N)c2cc(C)nc3ncnn23)cc1 (configuration not stated),n,n,x,x,x,x
